Here are results for 20 compounds from PubChem BioAssay (NCI).

Each structure is given as a SMILES string. The panel holds about 83,000 compounds, 20% with a hit somewhere; the sample as a whole holds those more often.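 Compound tested at a single concentration for 48 hours in 96-well plates; a percent growth value below 10 was scored as active.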 Unmarked numbers belong to inactive results. The source made the active and inactive calls.

Test systems include NCI-H23 lung; NCI-H226 lung; NCI-H322M lung; HOP-62 NSCLC; NCI-H460 lung; A549/ATCC NSCLC; 786-0 renal; COLO 205 colon; DU-145 prostate; NCI-H522 lung.
What all share (experiment): NCI-60 one-dose screen, 48 h (100 = growth as untreated, 0 = no growth, -100 = all killed)
What all share (details): 10 µM

Turning to `COc1ccc2c(c1)O/C(=C\c1ncc([N+](=O)[O-])n1C)C2=O`, the growth in the test on NCI-H23 lung was -7.25% (active); in the test on NCI-H226 lung, -42.3% (active); in the test on NCI-H322M lung, 2.34% (active); with HOP-62 NSCLC it was -20% (active); in the test with NCI-H460 lung it was -30.6% (active); in the test on A549/ATCC NSCLC it was -23.9% (active). In addition, the growth in the test with 786-0 renal was -13.4% (active); with COLO 205 colon it was -49.2% (active); in the test with DU-145 prostate, -19.2% (active).
With `COc1ccc2c(c1)O/C(=C\c1ccc([N+](=O)[O-])s1)C2=O`, the growth was 5.99% (active) with NCI-H23 lung; 69.9% in the test with NCI-H226 lung; 29.7% in the test on NCI-H322M lung; 45.6% with HOP-62 NSCLC; 2.82% (active) in the test on NCI-H460 lung; 33.9% with A549/ATCC NSCLC. Further, the growth was 69% with 786-0 renal, -30% (active) in the test on COLO 205 colon and -6.02% (active) in the test with DU-145 prostate.
Turning to `COc1cc(-c2cc(C(=O)N3CCN(C(=O)c4ccccc4NCc4cccs4)CC3)nc3cc(-c4ccccc4)nn23)cc(OC)c1OC`, the growth with NCI-H23 lung is 85.6%; in the test on NCI-H226 lung, 78.7%; with NCI-H322M lung, 72.1%; in the test on HOP-62 NSCLC, 87.5%; in the test on NCI-H460 lung, 38.4%; in the test with A549/ATCC NSCLC, 50.7%. Besides, the figures for the growth in the test with 786-0 renal, in the test on COLO 205 colon and in the test with DU-145 prostate were 85.2%, 56.1% and 81.7%, respectively.
Turning to `COc1ccc2c(c1)/C(=C\c1c[nH]c3ccc(OC)cc13)C(=O)N2`, the growth with NCI-H23 lung is 49.4%; in the test with NCI-H226 lung it was 72.7%; in the test with NCI-H322M lung, 54.7%; in the test with HOP-62 NSCLC, 51%; with NCI-H460 lung it was 53.2%; in the test on A549/ATCC NSCLC, 30.8%. Further, the growth with 786-0 renal is 70.9%; in the test on COLO 205 colon, 36.7%; in the test on DU-145 prostate, 63.1%.
Regarding `CO/N=C(/C(=O)NC1C(=O)N2C(C(=O)O)=C(COC(N)=O)CSC12)c1ccco1` (stereo not given), the growth in the test with NCI-H23 lung is 107%; in the test with NCI-H226 lung, 109%; in the test with NCI-H322M lung, 100%; in the test on HOP-62 NSCLC it was 112%; in the test on NCI-H460 lung, 118%; in the test with A549/ATCC NSCLC, 101%. The growth in the test on 786-0 renal was 96%; in the test on COLO 205 colon, 114%; in the test on DU-145 prostate, 127%.
On to `Fc1cc(C(F)(F)F)ccc1-c1cncnc1NC1CCCCCC1`, for which the growth with NCI-H23 lung was 92.6%; with NCI-H226 lung it was 82.6%; in the test on NCI-H322M lung, 104%; in the test on HOP-62 NSCLC it was 93.1%; in the test with NCI-H460 lung it was 102%; in the test on A549/ATCC NSCLC, 85.4%. The values for the growth in the test with 786-0 renal, with COLO 205 colon and in the test on DU-145 prostate were 97.9%, 105% and 101%, respectively.
As for `COc1cc(NC(=O)c2sc3nc4c(cc3c2N)C(O)CCC4)cc(OC)c1` (stereo not given), the growth was 99.3% with NCI-H23 lung; 97.1% with NCI-H226 lung; 88.7% in the test on NCI-H322M lung; 65.8% in the test on HOP-62 NSCLC; 104% in the test on NCI-H460 lung; 86.1% with A549/ATCC NSCLC. Further, the values for the growth with 786-0 renal, in the test with COLO 205 colon and in the test on DU-145 prostate were 97.3%, 105% and 108%, respectively.
As to `CCOC(=O)N/N=C\C(C)=N\NC(=O)OCC`, the growth with NCI-H23 lung was 101%; with NCI-H226 lung, 119%; with NCI-H322M lung it was 89.5%; in the test on HOP-62 NSCLC it was 96.3%; in the test with NCI-H460 lung it was 102%; in the test with A549/ATCC NSCLC it was 92.6%. Besides, the figures for the growth with 786-0 renal, with COLO 205 colon and in the test on DU-145 prostate were 101%, 114% and 106%, respectively.
On to `CCCCOc1ccc(NC(=O)Nc2nnc(C)s2)cc1`, for which the growth is 96.8% in the test with NCI-H23 lung; 101% with NCI-H226 lung; 103% in the test on NCI-H322M lung; 102% in the test on HOP-62 NSCLC; -36.8% (active) in the test with NCI-H522 lung; 41.4% with A549/ATCC NSCLC. For the same compound, the results for the growth in the test with 786-0 renal, with COLO 205 colon and in the test on DU-145 prostate were 93.5%, 120% and 120%, respectively.
For the compound `COc1cc(Cl)cc(-c2nn(-c3cccc(NC(=O)c4ccc(Cl)c(Cl)c4)c3)cc2-c2ccncc2)c1`, the growth was 75.3% in the test with NCI-H23 lung; 66.3% with NCI-H226 lung; 84.5% with NCI-H322M lung; 105% in the test on HOP-62 NSCLC; 53.7% in the test with NCI-H522 lung; 59.7% with A549/ATCC NSCLC. Besides, the values for the growth in the test with 786-0 renal, in the test on COLO 205 colon and in the test with DU-145 prostate were 74.1%, 81.5% and 88.5%, respectively.
As to `O=C(Nc1cccc(Cl)c1)Nc1nccs1`, the growth is 94.7% in the test with NCI-H23 lung; 99.6% in the test with NCI-H226 lung; 92.6% in the test on NCI-H322M lung; 94.6% in the test with HOP-62 NSCLC; 7.88% (active) in the test on NCI-H522 lung; 28.6% in the test with A549/ATCC NSCLC. The growth with 786-0 renal was 95.6%; in the test on COLO 205 colon it was 126%; in the test on DU-145 prostate, 114%.
`O=c1[nH]c2ccc(Cl)cc2c2ccccc12`: the growth in the test with NCI-H23 lung is 86.6%; in the test with NCI-H226 lung, 85.1%; in the test with NCI-H322M lung it was 42.5%; in the test on HOP-62 NSCLC, 72.2%; in the test with NCI-H522 lung, 109%; in the test with A549/ATCC NSCLC, 79.5%. Besides, the growth with 786-0 renal is 49.5%; in the test on COLO 205 colon, 86.5%; with DU-145 prostate, 78.2%.
As to `COc1ccc2c(c1)N(CCO)C1=C(C(=O)OC1)C2c1ccc(OC)c(OC)c1` (stereo not given), the growth is 46.1% with NCI-H23 lung; 46.7% with NCI-H226 lung; 61.3% in the test with NCI-H322M lung; 39% in the test on HOP-62 NSCLC; -12.4% (active) with NCI-H522 lung; 50.4% with A549/ATCC NSCLC. Also, the growth in the test on 786-0 renal was 42.2%; in the test on COLO 205 colon it was 29.7%; in the test with DU-145 prostate, 55.6%.
For the compound `COc1cc(-c2cc(/C=C3\C(=O)Nc4cc(Cl)ccc43)[nH]n2)cc(OC)c1OC`, the growth was 69.7% in the test with NCI-H23 lung; 50.4% with NCI-H226 lung; 47.5% in the test with NCI-H322M lung; 43.3% with HOP-62 NSCLC; 31.9% with NCI-H522 lung; 43% with A549/ATCC NSCLC. In addition, the growth was 93.7% in the test with 786-0 renal, 7.07% (active) with COLO 205 colon and 43.8% in the test on DU-145 prostate.
For the compound `CN(C)c1ccc(N=C2C=CC(=O)c3ccccc32)cc1`, the growth with NCI-H23 lung was 35.1%; in the test with NCI-H226 lung it was 91.7%; with NCI-H322M lung, 14.9%; with HOP-62 NSCLC it was 82.5%; with NCI-H522 lung, 48.2%; in the test on A549/ATCC NSCLC, 28%. Also, the growth in the test on 786-0 renal was 90.3%; in the test on COLO 205 colon it was 11.8%; in the test with DU-145 prostate, -58% (active).
Consider `CN(CCc1ccccn1)c1ccccc1`, for which the growth in the test with NCI-H23 lung is 110%; with NCI-H226 lung, 113%; in the test with NCI-H322M lung it was 113%; in the test with HOP-62 NSCLC, 104%; in the test on NCI-H522 lung it was 109%; in the test on A549/ATCC NSCLC, 99.7%. Further, the growth in the test on 786-0 renal is 98.5%; in the test on COLO 205 colon, 104%; in the test on DU-145 prostate, 121%.
For the compound `COc1ccc(-c2nn(-c3cccc(NC(=O)c4cccc(C(F)(F)F)c4)c3)cc2-c2ccncc2)cc1Cl`, the growth in the test with NCI-H23 lung is 52%; in the test on NCI-H226 lung it was 52.1%; in the test on NCI-H322M lung it was 47.3%; in the test on HOP-62 NSCLC it was 41.9%; in the test on NCI-H522 lung it was -20.1% (active); in the test on A549/ATCC NSCLC, 19.8%. In addition, the growth is 17.1% with 786-0 renal, 17.3% in the test on COLO 205 colon and 50.5% in the test on DU-145 prostate.
Consider `CC(C)(C)c1ccc(N2CSC(=S)N(c3ccc(C(C)(C)C)cc3)C2)cc1`, for which the growth in the test on NCI-H23 lung was 86.5%; in the test on NCI-H226 lung it was 93.2%; in the test with NCI-H322M lung it was 86.7%; in the test with HOP-62 NSCLC it was 88.2%; in the test on NCI-H522 lung, -14.2% (active); in the test on A549/ATCC NSCLC, 38%. The figures for the growth in the test with 786-0 renal, in the test on COLO 205 colon and in the test on DU-145 prostate were 103%, 92.5% and 123%, respectively.
For `O=C(Nc1ccncc1)C(=O)c1cn(S(=O)(=O)c2cccc3ccccc23)c2ccccc12`, the growth in the test on NCI-H23 lung was 62.1%; with NCI-H226 lung it was 76.8%; in the test with NCI-H322M lung it was 86%; in the test on HOP-62 NSCLC, 95.1%; in the test on NCI-H522 lung, 48%; in the test on A549/ATCC NSCLC, 77.8%. Besides, the figures for the growth with 786-0 renal, in the test on COLO 205 colon and with DU-145 prostate were 77.5%, 101% and 95.1%, respectively.
As to `O=C(Nc1nc(-c2ccccc2Cl)cs1)c1cc(-c2ccc(Cl)cc2)nc2ccc(Cl)cc12`, the growth with NCI-H23 lung is 28.8%; in the test with NCI-H226 lung, 72.7%; in the test on NCI-H322M lung it was 90.8%; in the test with HOP-62 NSCLC, 28.5%; in the test on NCI-H522 lung, 57.8%; in the test with A549/ATCC NSCLC it was 92.7%. For the same compound, the growth is 23.5% in the test on 786-0 renal, 94.3% in the test with COLO 205 colon and 32% in the test with DU-145 prostate.
